HT1080NT lethal – kills 2HG-producing HT-1080-NT fibrosarcoma cells | HT-1080-NT fibrosarcoma viability, CellTiter-Glo ATP luminescence, 48 h | Potency, µM (series often up to 46.1 µM), for the others: top-dose activity, negative = less viability, hits mostly cytotoxic | 360,000 compounds, 1.6% hits;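 note: NT is the 2HG producing partner of a matched IDH1 knockdown line; potency is the fitted concentration of half-maximal effect; 0% = DMSO-treated cells and -100% = media-only wells without cells; nearly all actives have a fitted effect of over 55% in size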
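A 48-hour cytotoxicity screen used HT-1080-NT cells plated 2 hours before compound delivery. ATP-based CellTiter-Glo luminescence measured viability, normalized to DMSO and no-cell controls.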
TDP1 cell noCPT – qHTS for Inhibitors of human tyrosyl-DNA phosphodiesterase 1 (TDP1): qHTS in cells in absence of CPT; 420,000 compounds, 15% hits; Potency, µM (doses to about 46.2 µM), for inactives: top-dose activity change, negative = growth inhibition, actives largely listed as inhibitors; DT40 Tdp1-/- hTDP1 cells, no CPT, ATP luminescence, 48 h; note: potency is the fitted concentration of half-maximal effect; nearly all actives have a fitted effect of over 55% in size
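DT40 Tdp1-/-;hTDP1 cells, no CPT (DMSO vehicle only), 400 cells/well; compounds pin-transferred; ≥48 hr, 37 °C; CellTiter-Glo 30 min RT dark, luminescence read.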
IL-1B inflam inh – blocks inflammasome-driven IL-1 beta release. activity change, % at 57.5 µM. THP-1 LPS/ATP IL-1B secretion, AlphaLISA, 16 h; active compounds read low. 360,000 compounds, 4.7% hits; in the data active = activity change below about -50%; inconclusive = mostly about -30% to -49%
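Secreted IL-1B measured by AlphaLISA bead assay after 16 h compound exposure of THP-1 cells; compounds (final up to 57.5 uM) added 1 h before LPS (250 ng/mL) and ATP (1.25 mM) stimulation; lower signal means less secretion.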
HT1080 IDH1KD tx – kills HT-1080 cells with IDH1 knockdown; HT-1080 IDH1 knockdown viability, ATP luminescence, 48 h; Potency, µM (doses to about 46.1 µM), for the others: at the highest dose activity, negative = toxicity, actives largely listed as cytotoxic; 360,000 compounds, 2% hits; AID 686971;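 note: potency is the fitted concentration of half-maximal effect; 0% = DMSO wells and -100% = cell-free medium wells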
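IDH1KD HT-1080 cells, 750/well, RPMI + 5% FBS; compound pinned after 2 h settling; 48 h, 37 °C; CellTiter-Glo luminescence; % activity normalised to DMSO and no-cell wells; curves fitted, classed by r2 and efficacy.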
TDP1 cell CPT – DT40-hTDP1 cell growth loss with CPT; chicken DT40 Tdp1-/-;hTDP1 cells + 20 nM CPT, ATP luminescence, 48 h; Potency, µM (highest dose often 46.2 µM), without a hit: at the highest dose activity change, negative = growth inhibition, usual class: inhibitors; 420,000 compounds, 12% hits; AID 686979; note: potency is the fitted concentration of half-maximal effect; nearly all actives have a fitted effect of over 55% in size
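Chicken DT40 Tdp1-/- cells stably complemented with human TDP1 were seeded at 400 cells/well in medium containing 20 nM camptothecin, exposed to pin-transferred compounds, and grown at 37 °C for at least 48 hr. Viability was read as ATP luminescence.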
An asterisk follows results filed as active; [ ] = another dose, or the depositor's remark. Hits are enriched below; roughly 19% of the tested compounds scored in any of these assays. Unless noted, calls come from the whole dose curve; as a rule, active = well fitted curve in the direction sought with a large enough effect; inconclusive = small, poorly fitted or top-dose-only effect, or another doubt; inactive = no such curve, though single readings can be large; an effect the other way counts as inactive or inconclusive. Unless noted, % is set by controls: 0 for no effect and ±100 for the full control effect.

`CCN(CC1COc2ccccc2O1)C(=O)c1ccc(Cl)c(S(=O)(=O)N2CC(C)OC(C)C2)c1` (configuration not stated) gave HT1080NT lethal inconclusive, TDP1 cell noCPT 4.61µM*, IL-1B inflam inh -3.0, HT1080 IDH1KD tx -0.8% and TDP1 cell CPT 7.31µM*.
For CC[C@H](C)[C@H](NC(=O)OCC1c2ccccc2-c2ccccc21)C(=O)O the results were TDP1 cell noCPT -2.6% and TDP1 cell CPT -11.3%.
`COc1cc(/C=N/N=C/c2c[nH]c(=O)c(C#N)c2Nc2ccccc2)ccc1O` gave HT1080NT lethal 0.3%, TDP1 cell noCPT 1.3%, IL-1B inflam inh 3.0, HT1080 IDH1KD tx 11.5% and TDP1 cell CPT -10.3%.
`C/C(=C\C(=O)c1ccccc1)Nc1ccc2c(c1)OCO2` gave HT1080NT lethal 5.6%, TDP1 cell noCPT -23.8%, IL-1B inflam inh -11.9, HT1080 IDH1KD tx 26.7% and TDP1 cell CPT inconclusive.
COc1ccccc1CNc1nc(NCc2cccs2)nc2ccsc12 was read as HT1080NT lethal inconclusive, TDP1 cell noCPT 16.4µM*, IL-1B inflam inh -16.8, HT1080 IDH1KD tx inconclusive and TDP1 cell CPT inconclusive.
For C/C=C/c1ccc(OCC(=O)O)c(OC)c1 the results were HT1080NT lethal -26.9%, TDP1 cell noCPT -16.3%, IL-1B inflam inh 16.2, HT1080 IDH1KD tx 11.8% and TDP1 cell CPT -2.0%.
O=C(NCCc1ccccc1)c1ccc(-c2ccc(F)cc2)o1 was read as HT1080NT lethal 26.8%, TDP1 cell noCPT -5.7%, IL-1B inflam inh -53.6*, HT1080 IDH1KD tx 29.2% and TDP1 cell CPT 3.2%.
Screening Cc1ccc(C)c(N=C2CCCN2Cc2ccccc2)c1C#N returned HT1080NT lethal -3.3%, TDP1 cell noCPT 16.4µM*, IL-1B inflam inh 6.2, HT1080 IDH1KD tx -0.8% and TDP1 cell CPT inconclusive.
`C=CCn1cc(C(=O)N2CCc3ccccc3C2)c(=O)c2cc(S(=O)(=O)N(CC)CC)ccc21` gave HT1080NT lethal 1.6%, TDP1 cell noCPT 18.4µM*, IL-1B inflam inh -24.8, HT1080 IDH1KD tx 14.0% and TDP1 cell CPT inconclusive.
O=C(c1ccc(N2CCCCC2)c([N+](=O)[O-])c1)N(Cc1ccccc1)c1ccccn1 was read as HT1080NT lethal 0.0%, TDP1 cell noCPT 18.4µM*, IL-1B inflam inh inconclusive, HT1080 IDH1KD tx -4.6% and TDP1 cell CPT 16.4µM*.
Nc1nn(-c2ccccc2)c(N)c1N=Nc1ccccc1 was read as HT1080NT lethal inconclusive, TDP1 cell noCPT 4.61µM*, IL-1B inflam inh 15.1, HT1080 IDH1KD tx 16.4µM* and TDP1 cell CPT 4.11µM*.
For Cn1c(C2CCC2)nc2cc(C(=O)N3CCOc4ccccc4C3)cc(NC(=O)C3CCCO3)c21 (configuration not stated) the results were TDP1 cell noCPT -6.9% and TDP1 cell CPT 24.3%[9.04 µM].
`Cc1cccc(NC(=O)c2ccc3[nH]c(C)cc(=O)c3c2)c1` gave TDP1 cell noCPT -21.0% and TDP1 cell CPT -2.2%.
For Cc1ccc(C)c(NC(=O)N2CCN3CCCCC3C2)c1 (configuration not stated) the results were TDP1 cell noCPT -1.1% and TDP1 cell CPT -3.1%.
`CC(=O)O[C@H]1[C@@H](O)[C@H](O)[C@H](Oc2c(O)c(C)c3c4c2[C@@H](C)CC[C@@H]4[C@@H](C)C[C@H]3C=C(C)C)O[C@H]1C` gave HT1080NT lethal inconclusive, TDP1 cell noCPT 18.4µM*, IL-1B inflam inh -2.7, HT1080 IDH1KD tx inconclusive and TDP1 cell CPT inconclusive.
For Cc1ccc(C(=O)NCC(c2ccco2)N2CCCCC2)s1 (configuration not stated) the results were HT1080NT lethal -4.5%, TDP1 cell noCPT inconclusive, IL-1B inflam inh 12.5, HT1080 IDH1KD tx -2.9% and TDP1 cell CPT inconclusive.
Cc1noc(C)c1COC(=O)c1cc(S(=O)(=O)N2CCOCC2)ccc1F was read as HT1080NT lethal 11.8%, TDP1 cell noCPT -26.6%, IL-1B inflam inh -4.7, HT1080 IDH1KD tx 0.0% and TDP1 cell CPT -9.2%.
CC(C)c1cccc(C(C)C)c1NC1=NS(=O)(=O)c2ccccc21 was read as TDP1 cell noCPT -21.4% and TDP1 cell CPT -14.2%.
For Cc1ccccc1/C(N)=N/OC(=O)N1c2ccccc2Sc2ccccc21 the results were HT1080NT lethal -12.8%, TDP1 cell noCPT 12.6µM*, IL-1B inflam inh -6.9, HT1080 IDH1KD tx -23.0% and TDP1 cell CPT 11.2µM*.
For CCN1C(N(C)CCc2cccs2)=N[C@@H](c2ccccc2)C(C(=O)OC)=C1C the results were HT1080NT lethal 7.9%, TDP1 cell noCPT inconclusive, IL-1B inflam inh 11.6, HT1080 IDH1KD tx 2.6% and TDP1 cell CPT inconclusive.
For COCCCn1c(SC(C)C(=O)NC2CC2)nc2ccccc2c1=O (configuration not stated) the results were HT1080NT lethal -0.3%, TDP1 cell noCPT -4.6%, IL-1B inflam inh -11.9, HT1080 IDH1KD tx -3.8% and TDP1 cell CPT 16.9%.
COc1ccc(-c2noc(CCC(=O)NCCc3ccccc3)n2)cc1OC was read as HT1080NT lethal -0.5%, TDP1 cell noCPT -9.7%, IL-1B inflam inh 4.7, HT1080 IDH1KD tx 3.6% and TDP1 cell CPT -21.3%.
For CC(=O)Nc1ccc(NC(=O)CSc2nnc(-c3cccs3)n2N)cc1 the results were HT1080NT lethal -6.6%, TDP1 cell noCPT 0.2%, IL-1B inflam inh 2.3, HT1080 IDH1KD tx -1.3% and TDP1 cell CPT -20.3%.
`CC(=O)N1CCc2c(sc(NC(=O)c3ccc4c(c3)OCCO4)c2C#N)C1` gave HT1080NT lethal 18.4µM*, TDP1 cell noCPT 3.66µM*, IL-1B inflam inh 24.9, HT1080 IDH1KD tx 11.6µM* and TDP1 cell CPT 4.11µM*.
For C/C(CC(=O)NC1CCCCC1)=N\NC(=O)COc1ccc(C)cc1Br the results were HT1080NT lethal -1.3%, TDP1 cell noCPT -25.6%, IL-1B inflam inh -23.2, HT1080 IDH1KD tx -0.1% and TDP1 cell CPT -11.9%.
